Reference: the supplement of paper PMC10849652
Of roughly 7,900 targets only a part is listed; those with a hit were picked by preference. About 0.6% of all pairs of compound and target were hits.

How the values were obtained:
Test in all cases: log2 fold change, soluble protein after heating vs DMSO (PISA); higher = thermal stabilisation; K562 cells, 10 uM, 30 min; active = over 0.2 and 3.5 SD of the protein, either way, in both replicates (recomputed)
[1] = compound: CC[C@@H]1C(=O)N(C)c2cnc(Nc3ccc(C(=O)NC4CCN(C)CC4)cc3OC)nc2N1C1CCCC1
Procedure, shortened: (§1)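 K562 cells (2×10^6 cells/mL) were treated with 10 μM compound for 30 min, and aliquots were heated for 3 min over 48°C-58°C. Pooled aliquots were extracted in PBS with 0.5% NP-40 at 4°C, and the supernatant after 21,000xg for 90 min was measured by TMTpro 16plex LC-MS/MS with channel sums equalised. Reported thermal stability, relative to control samples and from duplicates, is a log2 fold change.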

[2] = compound: CC[C@@H]1C(=O)N(C)c2cnc(Nc3ccc(C(=O)N[C@H]4CC[C@H](N5CCN(CC6CC6)CC5)CC4)cc3OC)nc2N1C(C)C [volasertib]
Procedure, shortened: as §1

[3] = compound: CC[C@H](C)N1C=C(C2=C(C=C(C=C21)C3=CN=C(C=C3)N4CCNCC4)C(=O)NCC5=C(C=C(NC5=O)C)C)C
Procedure, shortened: as §1

[4] = compound: CC[C@H](C)[C@@H](C(=O)N[C@@H]([C@@H](C)O)C(=O)N[C@@H](CC(C)C)C(=O)[C@]1(CO1)C)NC(=O)[C@H]([C@@H](C)CC)N(C)C(=O)C [epoxomicin]
Procedure, shortened: as §1

[5] = compound: CCn1c(C(=O)N(C2CC2)C2CC2)cc2c3c(ncn3C)c(Nc3cc(C)n(C)n3)nc21
Procedure, shortened: as §1

[6] = compound: CCn1cc(-c2ccnc3[nH]c(-c4cccc(CN(C)C)c4)cc23)c(-c2ccc(NC(=O)N(C)C)cc2)n1
Procedure, shortened: as §1

[7] = compound: CN(C)CC(=O)Nc1ccc2[nH]c(=O)c3ccccc3c2c1
Procedure, shortened: as §1

[8] = compound: CN(CCOC1=CC=C(C=C1)C[C@H]2C(=O)NC(=O)S2)C3=CC=CC=N3 (racemic) [rosiglitazone]
Procedure, shortened: as §1

[9] = compound: CN1C2=C(C3=C1C(=O)N(N=C3)CC4=CC(=CC=C4)N)SC(=C2)S(=O)C
Procedure, shortened: as §1

[10] = compound: CN1CCC(CNc2ccc3ncc(-c4cccc(OC(F)(F)F)c4)n3n2)CC1
Procedure, shortened: as §1

[11] = compound: CN1CCN(CCOc2cc(OC3CCOCC3)c3c(Nc4c(Cl)ccc5c4OCO5)ncnc3c2)CC1 [saracatinib]
Procedure, shortened: as §1

[12] = compound: CN1CCN(c2nc(C3=C(c4c[nH]c5ccccc45)C(=O)NC3=O)c3ccccc3n2)CC1 [sotrastaurin]
Procedure, shortened: as §1

[13] = compound: CN1CC[C@H](c2c(O)cc(O)c3c(=O)cc(-c4ccccc4Cl)oc23)[C@H](O)C1 [alvocidib]
Procedure, shortened: as §1

[14] = compound: CN1CCc2c(c3ccccc3n2Cc2ccc(C(=O)NO)cc2)C1 [Tubastatin A]
Procedure, shortened: as §1

[15] = compound: CNC(=O)C1=CC=CC=C1NC2=NC(=NC=C2Cl)NC3=C(C=C(C=C3)N4CCOCC4)OC
Procedure, shortened: as §1

[16] = compound: CNC(=O)c1ccc(Nc2ncc(C(F)(F)F)c(NCc3nccnc3N(C)S(C)(=O)=O)n2)cc1 [defactinib]
Procedure, shortened: as §1

[17] = compound: CNCc1ccc(-c2[nH]c3cc(F)cc4c3c2CCNC4=O)cc1 [rucaparib]
Procedure, shortened: as §1

[18] = compound: CNc1nc(-c2ccc3c(N)n[nH]c3c2)cc(N2C[C@@H](C(=O)NC3CCCCC3)CC[C@H]2C)n1
Procedure, shortened: as §1

[19] = compound: COC(=O)N[C@@H](C)CNc1nccc(-c2cn(C(C)C)nc2-c2cc(Cl)cc(NS(C)(=O)=O)c2F)n1 [encorafenib]
Procedure, shortened: as §1

[20] = compound: COC(=O)[C@H](CCSC)NC(=O)C1=C(C=C(C=C1)NC[C@H](CS)N)C2=CC=CC=C2
Procedure, shortened: as §1

Measured: log2 fold change

MIS12 (UniProt Q9H081)
UniProt Q9H081, sequence (Q9H081 whole entry, looked up): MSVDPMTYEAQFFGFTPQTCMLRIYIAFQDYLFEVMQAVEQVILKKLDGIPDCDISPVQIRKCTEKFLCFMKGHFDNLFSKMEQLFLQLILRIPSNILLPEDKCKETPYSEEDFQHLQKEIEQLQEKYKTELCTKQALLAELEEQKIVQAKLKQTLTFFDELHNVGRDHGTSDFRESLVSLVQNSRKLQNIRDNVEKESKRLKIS
active: [2] -0.36
inactive: [1] -0.072 | [3] 0.012 | [4] 0.026 | [5] -0.034 | [6] -0.007 | [7] 0.055 | [8] 0.04 | [9] -0.107 | [10] -0.039 | [11] 0.04 | [12] -0.014 | [13] -0.145 | [14] 0.031 | [15] 0.002 | [16] -0.143 | [17] 0.021 | [18] -0.006 | [19] 0.021 | [20] -0.052

NOP2 isoform 4 (UniProt P46087)
UniProt P46087, sequence (P46087 whole entry, looked up): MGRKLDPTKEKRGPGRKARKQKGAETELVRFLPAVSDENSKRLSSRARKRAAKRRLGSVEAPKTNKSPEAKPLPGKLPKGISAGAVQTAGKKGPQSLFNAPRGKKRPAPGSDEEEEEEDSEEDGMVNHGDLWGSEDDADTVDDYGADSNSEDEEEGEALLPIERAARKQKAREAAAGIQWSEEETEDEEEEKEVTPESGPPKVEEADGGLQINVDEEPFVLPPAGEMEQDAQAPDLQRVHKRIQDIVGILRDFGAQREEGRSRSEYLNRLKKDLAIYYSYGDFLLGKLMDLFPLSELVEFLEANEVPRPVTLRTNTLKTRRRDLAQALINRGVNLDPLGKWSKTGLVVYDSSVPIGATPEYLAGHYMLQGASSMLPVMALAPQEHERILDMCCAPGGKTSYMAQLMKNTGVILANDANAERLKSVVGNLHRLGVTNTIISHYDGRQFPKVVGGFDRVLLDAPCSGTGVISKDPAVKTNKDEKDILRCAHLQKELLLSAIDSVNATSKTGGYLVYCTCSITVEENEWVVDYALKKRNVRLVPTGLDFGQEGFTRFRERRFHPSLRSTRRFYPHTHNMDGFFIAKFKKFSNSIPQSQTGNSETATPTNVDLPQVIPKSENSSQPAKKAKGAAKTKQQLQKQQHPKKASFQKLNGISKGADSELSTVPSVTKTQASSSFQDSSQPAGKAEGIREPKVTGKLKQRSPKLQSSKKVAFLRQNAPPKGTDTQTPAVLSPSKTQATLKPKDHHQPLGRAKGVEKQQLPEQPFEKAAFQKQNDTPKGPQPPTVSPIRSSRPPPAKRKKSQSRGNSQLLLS
inactive: [1] 0.196 | [2] 0.348 | [3] -0.03 | [4] -0.328 | [5] -0.098 | [6] 0.364 | [7] -0.346 | [8] -0.056 | [9] 0.546 | [10] 0.494 | [11] -0.09 | [12] -0.007 | [13] 0.574 | [14] 0.079 | [15] 0.064 | [17] 0.673 | [18] 0.115 | [19] 0.238 | [20] -0.024
active: [16] 1.26

MKNK1 (UniProt Q9BUB5)
UniProt Q9BUB5, sequence (Q9BUB5 whole entry, looked up): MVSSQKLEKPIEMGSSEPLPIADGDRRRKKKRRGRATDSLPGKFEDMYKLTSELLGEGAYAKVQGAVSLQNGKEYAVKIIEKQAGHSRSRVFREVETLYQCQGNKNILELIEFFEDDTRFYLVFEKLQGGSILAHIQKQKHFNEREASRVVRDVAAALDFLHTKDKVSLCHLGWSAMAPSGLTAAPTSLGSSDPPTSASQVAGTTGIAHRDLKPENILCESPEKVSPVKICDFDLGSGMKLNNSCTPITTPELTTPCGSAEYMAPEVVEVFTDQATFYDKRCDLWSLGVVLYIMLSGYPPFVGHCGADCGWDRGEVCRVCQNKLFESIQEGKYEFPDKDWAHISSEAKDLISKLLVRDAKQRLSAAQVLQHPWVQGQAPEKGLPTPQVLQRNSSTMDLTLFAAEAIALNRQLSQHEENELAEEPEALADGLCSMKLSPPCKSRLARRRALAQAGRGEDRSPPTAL
inactive: [1] -0.148 | [2] -0.183 | [3] -0.025 | [4] 0.018 | [5] -0.023 | [6] -0.101 | [7] 0.009 | [8] 0.036 | [9] -0.095 | [10] -0.006 | [11] 0.049 | [12] -0.088 | [13] -0.06 | [14] 0.037 | [15] 0.038 | [16] -0.102 | [17] 0.099 | [18] 0.051 | [19] 0.018 | [20] -0.053

ORC3 isoform 2 (UniProt Q9UBD5)
UniProt Q9UBD5, sequence (Q9UBD5 whole entry, looked up): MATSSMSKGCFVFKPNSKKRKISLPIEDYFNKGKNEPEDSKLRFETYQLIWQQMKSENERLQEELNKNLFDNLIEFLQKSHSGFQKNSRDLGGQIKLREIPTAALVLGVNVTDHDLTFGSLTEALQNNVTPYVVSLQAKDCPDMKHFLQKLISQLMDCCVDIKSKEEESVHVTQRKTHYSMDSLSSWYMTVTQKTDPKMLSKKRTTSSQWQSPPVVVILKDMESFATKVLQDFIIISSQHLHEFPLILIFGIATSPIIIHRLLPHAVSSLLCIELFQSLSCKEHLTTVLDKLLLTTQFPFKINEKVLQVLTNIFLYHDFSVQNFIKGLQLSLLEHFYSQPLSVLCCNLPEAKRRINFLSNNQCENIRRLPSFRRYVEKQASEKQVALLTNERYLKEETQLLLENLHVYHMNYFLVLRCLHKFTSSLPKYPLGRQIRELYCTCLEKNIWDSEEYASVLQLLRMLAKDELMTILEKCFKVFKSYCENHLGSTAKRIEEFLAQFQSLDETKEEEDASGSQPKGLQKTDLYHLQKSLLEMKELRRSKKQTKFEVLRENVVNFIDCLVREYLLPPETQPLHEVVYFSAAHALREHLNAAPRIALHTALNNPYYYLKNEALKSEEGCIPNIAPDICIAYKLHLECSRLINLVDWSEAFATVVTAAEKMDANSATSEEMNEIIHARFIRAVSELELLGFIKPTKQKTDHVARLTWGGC
inactive: [1] -0.046 | [2] -0.396 | [3] 0.044 | [4] 0.181 | [5] -0.053 | [6] -0.017 | [7] 0.067 | [8] 0.059 | [9] -0.034 | [10] -0.376 | [11] 0.001 | [12] 0.011 | [13] -0.299 | [14] 0.006 | [15] -0.078 | [16] -0.288 | [17] 0 | [18] 0.014 | [19] 0.288 | [20] 0.06

NACC1 (UniProt Q96RE7)
active: [2] -0.616
inactive: [1] -0.32 | [3] 0.112 | [4] 0.002 | [5] -0.079 | [6] -0.022 | [7] 0.033 | [8] 0.095 | [9] 0 | [10] -0.259 | [11] -0.055 | [12] -0.141 | [13] -0.26 | [14] 0.034 | [15] -0.063 | [16] -0.312 | [17] 0.01 | [18] -0.006 | [19] 0.13 | [20] -0.021

NFE2 (UniProt Q16621)
UniProt Q16621, sequence (Q16621 whole entry, looked up): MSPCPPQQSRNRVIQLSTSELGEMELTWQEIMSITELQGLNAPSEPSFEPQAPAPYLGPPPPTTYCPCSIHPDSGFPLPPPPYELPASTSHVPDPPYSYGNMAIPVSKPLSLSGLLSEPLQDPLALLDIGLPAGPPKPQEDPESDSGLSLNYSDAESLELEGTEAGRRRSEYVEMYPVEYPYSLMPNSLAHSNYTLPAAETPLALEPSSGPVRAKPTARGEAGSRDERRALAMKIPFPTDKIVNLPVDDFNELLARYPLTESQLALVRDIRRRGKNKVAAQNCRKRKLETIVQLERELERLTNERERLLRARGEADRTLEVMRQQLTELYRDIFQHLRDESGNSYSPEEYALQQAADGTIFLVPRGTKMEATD
inactive: [1] -0.136 | [2] -0.227 | [3] 0.018 | [4] 0.173 | [5] 0.012 | [6] 0.084 | [7] 0.273 | [8] 0 | [9] -0.015 | [10] -0.145 | [11] 0.011 | [12] -0.096 | [13] -0.182 | [14] 0.093 | [15] -0.025 | [16] -0.037 | [17] -0.075 | [18] -0.065 | [19] 0.018 | [20] -0.06

NNMT (UniProt P40261)
inactive: [1] 0.003 | [2] -0.197 | [3] 0.023 | [4] 0.039 | [5] 0.017 | [6] -0.068 | [7] -0.042 | [8] 0.007 | [9] -0.025 | [10] -0.152 | [11] -0.041 | [12] 0.01 | [13] -0.087 | [14] -0.081 | [15] 0.016 | [16] 0.004 | [17] -0.078 | [18] 0.021 | [19] -0.021 | [20] 0.038

MRPL47 (UniProt Q9HD33)
inactive: [1] 0.094 | [2] -0.038 | [3] 0.044 | [4] 0.061 | [5] -0.021 | [6] 0.235 | [7] -0.036 | [8] -0.027 | [9] 0.071 | [10] -0.325 | [11] -0.168 | [12] -0.024 | [13] 0.113 | [14] 0.081 | [15] -0.028 | [16] 0.151 | [17] -0.122 | [18] 0.17 | [19] 0.063 | [20] -0.022

NOL7 (UniProt Q9UMY1)
UniProt Q9UMY1, sequence (Q9UMY1 whole entry, looked up): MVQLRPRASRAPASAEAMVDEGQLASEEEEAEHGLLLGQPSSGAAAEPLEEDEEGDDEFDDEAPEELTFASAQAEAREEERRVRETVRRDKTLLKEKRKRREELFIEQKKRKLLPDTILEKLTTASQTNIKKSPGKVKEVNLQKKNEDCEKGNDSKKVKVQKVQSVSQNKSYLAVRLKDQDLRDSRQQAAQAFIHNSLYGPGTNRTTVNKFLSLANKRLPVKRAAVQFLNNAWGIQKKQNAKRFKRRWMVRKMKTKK
inactive: [1] 0.226 | [2] 0.417 | [3] -0.086 | [4] -0.338 | [5] -0.019 | [6] 0.232 | [7] -0.123 | [8] -0.154 | [9] 0.316 | [10] 0.237 | [11] -0.057 | [12] 0.017 | [13] 0.379 | [14] 0.161 | [15] 0.032 | [16] 0.303 | [17] 0.312 | [18] 0.098 | [19] 0.1 | [20] -0.042

NOP53 (UniProt Q9NZM5)
inactive: [1] 0.174 | [2] 0.393 | [3] -0.014 | [4] -0.009 | [5] -0.132 | [6] 0.013 | [7] -0.111 | [8] -0.053 | [9] 0.516 | [10] 0.599 | [11] -0.063 | [12] -0.014 | [13] 0.396 | [14] 0.141 | [15] -0.019 | [16] 0.62 | [17] 0.36 | [18] 0.035 | [19] 0.174 | [20] -0.022

NRDC isoform 2 (UniProt O43847)
UniProt O43847, sequence (O43847 whole entry, looked up): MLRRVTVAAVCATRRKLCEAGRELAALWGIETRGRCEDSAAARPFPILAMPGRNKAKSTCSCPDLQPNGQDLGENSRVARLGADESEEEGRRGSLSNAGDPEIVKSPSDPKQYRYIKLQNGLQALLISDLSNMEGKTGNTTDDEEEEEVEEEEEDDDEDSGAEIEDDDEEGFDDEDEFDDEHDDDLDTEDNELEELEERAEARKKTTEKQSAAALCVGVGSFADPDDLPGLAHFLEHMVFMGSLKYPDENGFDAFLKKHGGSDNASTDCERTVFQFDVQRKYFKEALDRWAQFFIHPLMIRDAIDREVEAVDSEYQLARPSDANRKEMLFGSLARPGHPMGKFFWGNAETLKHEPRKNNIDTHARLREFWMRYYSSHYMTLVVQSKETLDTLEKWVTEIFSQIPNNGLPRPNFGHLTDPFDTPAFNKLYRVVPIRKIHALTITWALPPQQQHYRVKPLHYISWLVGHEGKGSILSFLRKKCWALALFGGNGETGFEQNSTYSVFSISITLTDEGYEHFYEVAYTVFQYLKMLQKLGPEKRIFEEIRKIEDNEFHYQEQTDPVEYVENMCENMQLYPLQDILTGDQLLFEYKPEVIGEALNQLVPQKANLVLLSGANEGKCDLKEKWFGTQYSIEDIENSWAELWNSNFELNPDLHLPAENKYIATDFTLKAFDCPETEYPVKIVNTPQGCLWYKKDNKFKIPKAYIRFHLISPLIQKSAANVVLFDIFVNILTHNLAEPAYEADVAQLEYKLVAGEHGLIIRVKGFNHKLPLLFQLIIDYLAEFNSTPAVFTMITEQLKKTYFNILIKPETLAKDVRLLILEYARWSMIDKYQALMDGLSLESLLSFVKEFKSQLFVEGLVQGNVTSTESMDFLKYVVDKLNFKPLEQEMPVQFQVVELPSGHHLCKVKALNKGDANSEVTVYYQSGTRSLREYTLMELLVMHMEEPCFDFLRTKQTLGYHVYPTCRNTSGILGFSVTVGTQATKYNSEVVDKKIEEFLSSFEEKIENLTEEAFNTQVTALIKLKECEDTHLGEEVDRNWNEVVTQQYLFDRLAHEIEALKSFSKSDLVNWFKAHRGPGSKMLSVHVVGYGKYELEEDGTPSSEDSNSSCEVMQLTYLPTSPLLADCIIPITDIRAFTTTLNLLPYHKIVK
active: [2] -0.371
inactive: [1] -0.18 | [3] 0.069 | [4] 0.038 | [5] -0.067 | [6] -0.087 | [7] 0.055 | [8] 0.073 | [9] 0 | [10] -0.087 | [11] -0.024 | [12] -0.028 | [13] -0.078 | [14] -0.009 | [15] -0.033 | [16] -0.077 | [17] 0.092 | [18] 0.01 | [19] 0.024 | [20] -0.076

NIPSNAP2 (UniProt O75323)
UniProt O75323, sequence (O75323 whole entry, looked up): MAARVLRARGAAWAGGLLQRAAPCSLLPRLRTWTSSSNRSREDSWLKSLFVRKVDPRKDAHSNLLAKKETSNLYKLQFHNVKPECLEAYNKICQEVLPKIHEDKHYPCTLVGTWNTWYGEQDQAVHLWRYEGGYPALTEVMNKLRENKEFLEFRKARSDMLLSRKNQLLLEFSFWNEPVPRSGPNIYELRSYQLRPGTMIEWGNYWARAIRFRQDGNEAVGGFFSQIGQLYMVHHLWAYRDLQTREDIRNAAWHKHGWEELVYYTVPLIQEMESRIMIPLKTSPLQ
inactive: [1] 0.043 | [2] 0.009 | [3] -0.003 | [4] 0.07 | [5] 0.009 | [6] -0.115 | [7] -0.041 | [8] 0.005 | [9] -0.083 | [10] 0.028 | [11] -0.017 | [12] -0.082 | [13] 0.031 | [14] -0.019 | [15] 0.104 | [16] -0.003 | [17] -0.085 | [18] -0.08 | [19] -0.028 | [20] 0.033

MRPS18B (UniProt Q9Y676)
inactive: [1] 0.028 | [2] -0.039 | [3] 0.09 | [4] 0.042 | [5] -0.075 | [6] -0.021 | [7] 0.041 | [8] -0.069 | [9] -0.01 | [10] -0.087 | [11] -0.038 | [12] 0.082 | [13] -0.059 | [14] 0.125 | [15] 0.007 | [16] -0.016 | [17] 0.065 | [18] 0.225 | [19] 0.034 | [20] -0.027

NOL11 (UniProt Q9H8H0)
UniProt Q9H8H0, sequence (Q9H8H0 whole entry, looked up): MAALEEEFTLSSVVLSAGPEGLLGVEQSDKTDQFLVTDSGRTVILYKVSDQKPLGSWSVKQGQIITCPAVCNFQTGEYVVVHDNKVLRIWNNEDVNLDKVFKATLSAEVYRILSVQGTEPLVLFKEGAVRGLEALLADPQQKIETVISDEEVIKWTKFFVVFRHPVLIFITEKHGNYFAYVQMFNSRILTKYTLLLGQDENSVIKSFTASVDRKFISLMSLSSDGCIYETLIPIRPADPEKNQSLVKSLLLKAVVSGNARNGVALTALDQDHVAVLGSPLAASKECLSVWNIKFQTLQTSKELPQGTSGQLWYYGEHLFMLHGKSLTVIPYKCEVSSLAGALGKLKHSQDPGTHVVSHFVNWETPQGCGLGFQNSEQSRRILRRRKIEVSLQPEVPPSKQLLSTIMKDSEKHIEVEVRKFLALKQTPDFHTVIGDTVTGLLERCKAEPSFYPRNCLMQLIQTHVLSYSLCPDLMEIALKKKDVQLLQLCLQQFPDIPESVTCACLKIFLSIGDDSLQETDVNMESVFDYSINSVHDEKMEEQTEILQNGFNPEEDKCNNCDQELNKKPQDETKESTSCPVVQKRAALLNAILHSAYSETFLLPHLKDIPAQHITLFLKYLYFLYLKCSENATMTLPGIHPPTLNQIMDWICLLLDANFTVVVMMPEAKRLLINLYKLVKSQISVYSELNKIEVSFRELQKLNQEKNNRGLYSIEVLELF
inactive: [1] 0.029 | [2] -0.097 | [3] -0.025 | [4] -0.015 | [5] -0.031 | [6] -0.027 | [7] -0.005 | [8] -0.025 | [9] -0.028 | [10] 0.126 | [11] 0.093 | [12] 0.022 | [13] 0.089 | [14] -0.08 | [15] 0.007 | [16] 0.186 | [17] 0.071 | [18] 0.002 | [19] -0.012 | [20] -0.009

MTHFD1 (UniProt P11586)
inactive: [1] -0.074 | [2] -0.002 | [3] 0.035 | [4] 0.067 | [5] -0.011 | [6] -0.159 | [7] 0.051 | [8] 0.024 | [9] -0.057 | [10] 0.004 | [11] 0.004 | [12] 0.018 | [13] -0.055 | [14] -0.009 | [15] 0.003 | [16] -0.046 | [17] -0.032 | [18] 0.058 | [19] 0.04 | [20] -0.036

NA, A0A096LPI6
inactive: [1] 0.023 | [2] 0.044 | [3] -0.056 | [4] -0.017 | [5] 0.042 | [6] 0.029 | [7] -0.002 | [8] -0.019 | [9] -0.03 | [10] 0.016 | [11] 0.05 | [12] 0.017 | [13] -0.02 | [14] -0.037 | [15] 0.005 | [16] 0 | [17] 0.007 | [18] -0.055 | [19] -0.009 | [20] 0.019
